Test results from PubChem BioAssay AID720489 (Milwaukee Institute for Drug Discovery, 2013).
This is one part of the list. A number with no mark means an inactive call. The source made the active and inactive calls.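 The calls were made as follows: active = fluorescence interference ratio at or below 0.8 quencher or at or above a set limitenhancer; inactive = the rest.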

Test: compounds quenching or enhancing NS3h-DNA Cy5 signal – biochemical, ChemBridge library, Cy5-DNA-NS3h complex, artefact control for HCV NS3 helicase inhibitor project, confirmation (AID 720489)
Settings: Cy5-dT15 DNA/NS3h fluorescence interference counterscreen; at 100 µM

Row | Compound | fluorescence interference ratio
1 | O=c1c2c(nc3cc(-c4cccc(F)c4)[nH]n13)CCS2 | 0.718 (active)
2 | COc1cc(/C(O)=C(\C#N)c2nc3ccccc3n2C)cc(OC)c1OC | 0.722 (active)
3 | COc1cc(C=C2C(=O)NC(=O)NC2=O)ccc1OCCOc1ccc([N+](=O)[O-])cc1 | 0.667 (active)
4 | Cc1ccc(C(=O)NCCNc2ccc([N+](=O)[O-])cc2)cc1 | 0.955
5 | CCOc1ccc(C=C2C(=O)NC(=O)NC2=O)cc1Cl | 0.902
6 | O=C1NC(=O)C(=Cc2cc([N+](=O)[O-])cc(Br)c2O)C(=O)N1 | 0.747 (active)
7 | N#Cc1c(N)nc2sc(C(=O)Nc3ccccc3)c(N)c2c1-c1ccco1 | 0.783 (active)
8 | O=C(NC(=S)Nc1ccc(-c2nc3cc(Cl)ccc3o2)cc1)c1ccco1 | 1.01
9 | C=CCN1C(=O)/C(=C\c2cc(OC)c(O)c([N+](=O)[O-])c2)C(=O)NC1=S | 0.746 (active)
10 | Cc1ccc(C(=O)C[n+]2cc(-c3ccccc3)n3c2CCCCC3)cc1 | 1.02
11 | CC(C)(C)N1C(=O)NC(=O)C(=Cc2cccs2)C1=O | 0.788 (active)
12 | COc1ccc(C(=O)Oc2ccc3oc(=O)cc(C)c3c2)cc1OC | 0.772 (active)
13 | CCN(CC)c1ccc(NC(=O)/C(=C\c2ccccc2)NC(C)=O)cc1 | 1.09
14 | COc1ccc(N2C(=O)C=CC2=O)c([N+](=O)[O-])c1 | 0.746 (active)
15 | CCN(CC)c1ccc(C=C2C(=O)N(C)C(=O)N(C)C2=O)c(O)c1 | 1
